This note sets out measurements from PubChem BioAssay AID2284075 (EPA ToxCast).

Activity calls are given as the source filed them. The calls were made as follows: active = hit-call score of the fitted dose curve at least 0.9, where 1 is the maximum; inactive = score below 0.9.

Chain of human Aurora-A (AURKA) Other Protein Kinase, AURKA (gene 6790) (O14965 whole entry, looked up): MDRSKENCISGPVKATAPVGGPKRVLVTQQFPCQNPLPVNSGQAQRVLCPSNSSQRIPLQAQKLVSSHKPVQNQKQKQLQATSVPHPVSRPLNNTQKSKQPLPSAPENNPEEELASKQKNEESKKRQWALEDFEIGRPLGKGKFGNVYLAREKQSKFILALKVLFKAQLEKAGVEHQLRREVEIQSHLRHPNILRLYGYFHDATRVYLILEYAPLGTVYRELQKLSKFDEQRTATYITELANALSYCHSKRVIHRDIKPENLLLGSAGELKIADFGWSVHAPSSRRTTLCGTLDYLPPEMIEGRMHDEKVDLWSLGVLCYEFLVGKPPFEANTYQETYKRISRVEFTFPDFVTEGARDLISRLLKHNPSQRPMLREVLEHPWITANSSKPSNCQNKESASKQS

The experiment has as its target human Aurora-A (AURKA) Other Protein Kinase, AURKA (gene 6790) (UniProt O14965). Nature of the experiment: ERF_FR_ENZ_hAURKA: Eurofins (ERF) Enzymatic Radiometric [10 uM ATP] KinaseProfiler LeadHunter Assay for human Aurora-A (AURKA) Other Protein Kinase. On the procedure:
ERF_FR_ENZ_hAURKA is a biochemical, single-readout assay that uses extracted gene-proteins in a cell-free assay. Measurements were taken 0.25 hour after chemical dosing in a 96-well plate. See Aurora-A Human Other Protein Kinase Enzymatic LANCE Assay [Km ATP], Cerep.ERF_FR_ENZ_hAURKA is an assay component calculated from the ERF_FR_ENZ_hAURKA assay. It is designed to measure enzyme activity using a type of enzyme reporter as detected by fluorescence intensity with LANCE technology.Data from the assay component ERF_FR_ENZ_hAURKA was analyzed at the assay endpoint, ERF_FR_ENZ_hAURKA, in the positive analysis fitting direction relative to DMSO as the negative control and baseline of activity. Using a type of enzyme reporter, loss-of-signal activity can be used to understand changes in enzymatic activity as they relate to gene AURKA. To generalize the intended target to other relatable targets, this assay endpoint is annotated to the kinase intended target family, where the subfamily is serine/threonine kinase.
Aurora-A (h) is incubated with 8 mM MOPS pH 7.0, 0.2 mM EDTA, 200 uM LRRASLG (Kemptide), 10 mM MgAcetate and [gamma-33P]-ATP (specific activity and concentration as required). The reaction is initiated by the addition of the Mg/ATP mix. After incubation for 40 minutes at room temperature, the reaction is stopped by the addition of phosphoric acid to a concentration of 0.5%. […]
In the case of `O=C(/C=C/c1ccc(O)cc1)CC(=O)/C=C/c1ccc(O)cc1`, the call was inactive.
